{
  "source": "PubChem BioAssay (NCI)",
  "note": "The panel holds about 83,000 compounds, 20% with a hit somewhere; the sample as a whole holds those more often.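 Values shown are percent growth following 48 h exposure of cells in 96-well plates to a single concentration of compound; below 10 was considered active.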 Calls of active or inactive are those of the source.",
  "data": [
    {"test_system": "OVCAR-8 ovarian", "experiment": "NCI-60 one-dose screen, 48 h (100 = growth as untreated, 0 = no growth, -100 = all killed)", "details": "10 µM unless noted", "values": [
      {"smiles": "O=S(=O)(NCCCNc1nccc(-n2ccc3cccnc32)n1)c1cccc(C(F)(F)F)c1", "growth": "105% (inactive)"},
      {"smiles": "CC(C)(C)n1cc(-c2ccnc(NCCNS(=O)(=O)c3ccc(F)cc3)c2)c(-c2cccc(O)c2)n1", "growth": "62.4% (inactive)"},
      {"smiles": "Cc1ccc(-c2cc3nc(C(Cl)Cl)nc(-c4ccccc4C)n3n2)cc1", "growth": "90.5% (inactive)"},
      {"smiles": "O=C(NNC(=O)N1c2ccccc2C=Cc2ccccc21)c1ccc2ccccc2c1", "growth": "94.9% (inactive)"},
      {"smiles": "CN(C[C@H]1Cc2c(cccc2N2CCN(Cc3ccccn3)CC2)CN1)[C@H]1CCCc2cccnc21", "growth": "42.7% (inactive)"},
      {"smiles": "CCCCCCCCC(C)OC(=O)c1nn(C(C)=O)c2ccccc12", "note": "(centres undefined)", "growth": "95.7% (inactive)"},
      {"smiles": "OC(c1cc2cc(Br)ccc2c2cc(Br)ccc12)C1CCCCN1", "note": "(centres undefined)", "growth": "-69.4% (active)"},
      {"smiles": "O=C(NS(=O)(=O)c1ccc2ccccc2c1)n1cc(-c2ccncc2)c(-c2ccc(Cl)c(O)c2)n1", "growth": "72.5% (inactive)"},
      {"smiles": "Cc1cc(N)n(S(=O)(=O)c2oc(-c3ccccc3)nc2C#N)n1", "growth": "89.4% (inactive)"},
      {"smiles": "O=[N+]([O-])c1ccc(C(c2ccccc2)c2ccccc2)cc1", "growth": "107% (inactive)"},
      {"smiles": "CN(C)c1oc(C2OC2c2ccccc2)nc1C#N", "note": "(centres undefined)", "growth": "85.4% (inactive)"},
      {"smiles": "Cc1ccc(S(=O)(=O)NC(=O)n2cc(-c3ccncc3)c(-c3ccc(Cl)c(O)c3)n2)cc1", "growth": "99% (inactive)"},
      {"smiles": "CN(CCCCN(C[C@H]1Cc2ncccc2CN1)[C@H]1CCCc2cccnc21)C1CCC(F)(F)CC1", "growth": "85.6% (inactive)"},
      {"smiles": "Cc1cc(C2(c3cc(C)c(O)cc3C)OS(=O)(=O)c3ccccc32)c(C)cc1O", "growth": "103% (inactive)"},
      {"smiles": "CC1CN(c2oc(-c3ccccc3)nc2C#N)CC(C)O1", "note": "(centres undefined)", "growth": "102% (inactive)"},
      {"smiles": "NC(=O)CCCN1C/C(=C\\c2ccccc2)C(=O)c2ccccc21", "growth": "98.4% (inactive)"},
      {"smiles": "Cc1ccc(S(=O)(=O)NCCCNc2cc(-c3cn(C(C)(C)C)nc3-c3cccc(O)c3)ccn2)cc1", "growth": "71.9% (inactive)"},
      {"smiles": "Cc1nc2ncccc2nc1Nc1ccc(S(=O)(=O)Nc2ccccn2)cc1", "growth": "93.6% (inactive)"},
      {"smiles": "COc1ccc(NC(=O)c2c(Nc3ccc(OC)cc3OC)n[nH]c2N)c(OC)c1", "growth": "96.4% (inactive)"},
      {"smiles": "CCOC(=O)c1cn2c3c(cc(C)cc3c1=O)C(=O)/C(=C/c1ccccc1)C2", "growth": "82.1% (inactive)"},
      {"smiles": "N=c1ccc2nc3ccc(N)cc3sc-2c1", "growth": "13.5% (inactive)"},
      {"smiles": "CC12CCC3C4(C)COC(c5ccccc5Cl)OC4CCC3(C)C1CC(C1=CCOC1=O)O2", "note": "(centres undefined)", "growth": "65.1% (inactive)"},
      {"smiles": "C=C1CCC2C(C)(CO)C(O)CCC2(C)C1CC(NCc1ccccc1)C1=CCOC1=O", "note": "(centres undefined)", "growth": "94% (inactive)"},
      {"smiles": "c1cc(C2=N[C@@H]3c4ccccc4C[C@@H]3O2)nc(C2=N[C@@H]3c4ccccc4C[C@@H]3O2)c1", "growth": "106% (inactive)"},
      {"smiles": "COC1=C(OC)C(=O)C(CCCCCCCCCC[P+](c2ccccc2)(c2ccccc2)c2ccccc2)=C(C)C1=O", "growth": "-48.3% (active)"},
      {"smiles": "COc1ccc(-c2cc(-c3ccccc3)nc(SCCCC(=O)NO)n2)cc1OC", "growth": "5.05% (active)"},
      {"smiles": "N=C(N)c1ccc(-c2cc(Cl)cc(Cl)c2)cn1", "growth": "99.2% (inactive)"},
      {"smiles": "Nc1cccc(-c2nc3sccn3c2-c2ccnc(NCCNS(=O)(=O)c3ccc(C(F)(F)F)cc3)n2)c1", "growth": "38.3% (inactive)"},
      {"smiles": "C=C1CCC2C(C)(CO)C(O)CCC2(C)C1C/C=C1/C(=O)OCC1O/C=C/c1ccccc1", "note": "(centres undefined)", "growth": "55.3% (inactive)"},
      {"smiles": "CCN(CC)CCC(CNc1ccnc2cc(Cl)ccc12)c1ccccc1", "note": "(centres undefined)", "growth": "61.2% (inactive)"},
      {"smiles": "COc1ccc(-c2ccc(-c3ccc(C(=N)N)cn3)s2)cc1OC", "growth": "102% (inactive)"},
      {"smiles": "Cn1cnc2c(N3CCN(C(=O)OCc4ccc5c(Cl)cc(Cl)c(O)c5n4)CC3)nc(Cl)nc21", "growth": "51.3% (inactive)"},
      {"smiles": "C=C1CCC2C(C)(CO)C(O)CCC2(C)C1C/C=C1/C(=O)OCC1Oc1ccccc1C", "note": "(centres undefined)", "growth": "72.5% (inactive)"},
      {"smiles": "COc1ccc(S(=O)(=O)NCCCNc2nccc(-n3ccc4cccnc43)n2)cc1", "growth": "92.7% (inactive)"},
      {"smiles": "CCN(CC)CCC(CNc1ccnc2cc(Cl)ccc12)c1ccc(Cl)cc1", "note": "(centres undefined)", "growth": "1.27% (active)"},
      {"smiles": "N=C(N)c1ccc(-c2ccc(-c3ccc(-c4cccs4)s3)s2)cc1", "growth": "101% (inactive)"},
      {"smiles": "COc1ccc(Nc2nn3c(C)cc(C)nc3c2C(=O)Nc2ccc(C)cc2)c(OC)c1", "growth": "100% (inactive)"},
      {"smiles": "CCCCCCN1CSC(=S)N(CCCCCC)C1", "growth": "103% (inactive)"},
      {"smiles": "O=C(NS(=O)(=O)c1ccccc1)n1cc(-c2ccncc2)c(-c2ccc(Cl)c(O)c2)n1", "growth": "105% (inactive)"}
    ]}
  ]
}
